Results: PubChem BioAssay (Tox21)
Records with an inconclusive call do not appear. Active and inactive are the calls of the source. Calls come from the whole dose curve; as a rule, active = well fitted curve in the direction sought with a large enough effect in the repeat runs; inconclusive = weak or mixed curves; inactive = no such curve, though single readings can be large; an effect the other way counts as inactive or inconclusive.

Experiments:
[1] = Caspase-3/7 induction in HepG2 cells by small molecules, qHTS assay (AID 1346978); conditions: HepG2 caspase-3/7 activation, Caspase-Glo luminescence, 17 h; series mostly up to 92.4 µM; note: nearly all actives have a fitted effect of over 15% in size
Method in brief: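 Caspase-3/7 induction was measured by Caspase-Glo 3/7 luminescence (30 min, room temperature) after a 17 hr compound exposure of wild-type HepG2 cells seeded at 2,000 per well and pre-incubated 5 hr.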

[2] = Caspase-3/7 induction in CHO-K1 cells by small molecules, qHTS cell viability counter screen (AID 1346979); conditions: CellTiter-Fluor fluorescence, 17 h; series mostly up to 92.4 µM; note: nearly all actives have a fitted effect of over 35% in size; note: potency is the fitted concentration of half-maximal effect
Method in brief: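 CellTiter-Fluor viability check, qHTS format: wild-type CHO-K1, 16hr compound treatment, 1hr reagent incubation, fluorescence read.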

[3] = Caspase-3/7 induction in CHO-K1 cells by small molecules, qHTS assay (AID 1346980); conditions: CHO-K1 caspase-3/7 induction, Caspase-Glo luminescence, 17 h; series mostly up to 92.4 µM; note: nearly all actives have a fitted effect of over 15% in size
Method in brief: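 Luminescent Caspase-Glo 3/7 read (30min, room temperature) quantified apoptosis induction. Cells were wild-type CHO-K1, treated with compound for 17hr at 37 C and 5% CO2.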

[4] = Caspase-3/7 induction in HepG2 cells by small molecules, qHTS cell viability counter screen (AID 1346981); conditions: CellTiter-Fluor fluorescence, 17 h; series mostly up to 92.4 µM; note: nearly all actives have a fitted effect of over 30% in size; note: potency is the fitted concentration of half-maximal effect
Method in brief: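 After a 5-hr attachment period at 37 C and 5% CO2, wild-type HepG2 cells received compounds in DMSO. Sixteen hours later CellTiter-Fluor was dispensed and the fluorescent signal quantified after a further hour.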

[5] = target: Nuclear receptor subfamily 1 group I member 2 (Homo sapiens) (UniProt O75469); assay: Human pregnane X receptor (PXR) small molecule agonists, qHTS assay (AID 1346982); conditions: PXR-Luc HepG2, CYP3A4 luciferase reporter, 24 h; series mostly up to 92.4 µM; note: nearly all actives have a fitted effect of over 35% in size; note: potency is the fitted concentration of half-maximal effect
Method in brief: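 Tox21 qHTS; PXR-Luc HepG2; compounds pinned from DMSO; 24 hr, 37 C; ONE-Glo luciferase detection, 30 min room temperature.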

[6] = target: Cytochrome P450 2D6 (Homo sapiens) (UniProt P10635); assay: Cytochrome P450 Family 2 Subfamily D Member 6 (CYP2D6) small molecule antagonists: luciferase reporter qHTS assay (AID 1671196); conditions: P450-Glo CYP2D6 enzyme assay, luciferin luminescence, 1 h; series mostly up to 115 µM; note: nearly all actives have a fitted effect of over 50% in size; note: potency is the fitted concentration of half-maximal effect
Method in brief: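 Room-temperature luminescent CYP2D6 activity assay: compound preincubated 10 min with enzyme–substrate mix, NADPH-initiated reaction 1 h, detection reagent 20 min before reading.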

[7] = target: Cytochrome P450 2C19 (Homo sapiens) (UniProt P33261); assay: Cytochrome P450 Family 2 Subfamily C Member 19 (CYP2C19) small molecule antagonists: luciferase reporter qHTS assay (AID 1671197); conditions: P450-Glo CYP2C19 enzyme, luciferin luminescence, 1 h; series mostly up to 115 µM; note: nearly all actives have a fitted effect of over 65% in size; note: potency is the fitted concentration of half-maximal effect
Method in brief: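 Quantitative high-throughput screen of the Tox21 library using CYP2C19 with proluciferin substrate. Reaction: NADPH regeneration, 37C, 1 h, after 10 min compound preincubation at room temperature. Readout: luminescence.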

[8] = target: Nuclear receptor subfamily 1 group I member 2 (Rattus norvegicus) (UniProt Q9R1A7); assay: Rat pregnane X receptor (rPXR) activation by small molecules, qHTS assay (AID 1346983); conditions: rPXR luciferase reporter cells, One-Glo luminescence, 24 h; max activation: stronger effect = higher value; note: nearly all actives have a fitted effect of over 20% in size
Method in brief: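 Luminescent readout (One-Glo luciferase, 30 min room temperature) followed 24 hr compound treatment at 37 C of rPXR cells plated 2,000 per well and preincubated 5hr; qHTS format with compounds delivered in DMSO.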

[9] = target: Nuclear receptor subfamily 1 group I member 2 (Homo sapiens) (UniProt O75469); assay: CYP3A4 induction through human pregnane X receptor (PXR) by small molecules, qHTS assay (AID 1346984); conditions: DPX-2 HepG2 PXR, CYP3A4-luciferin luminescence, 24 h; series mostly up to 46.1 µM; note: nearly all actives have a fitted effect of over 40% in size
Method in brief: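 Cells (DPX-2; HepG2 with PXR element plus CYP3A4-promoter luciferase) settled 5hr, then were treated 24hr at 37C. A 3hr, 3uM-final Luciferin-IPA step preceded luminescence measurement with One-Glo.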

[10] = target: Nuclear receptor subfamily 1 group I member 2 (Homo sapiens) (UniProt O75469); assay: Human pregnane X receptor (PXR) activation by small molecules, qHTS assay (AID 1346985); conditions: DPX-2 HepG2 CYP3A4-luciferase, 24 h; series mostly up to 38.3 µM; note: nearly all actives have a fitted effect of over 40% in size
Method in brief: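 DPX-2 cells (HepG2 co-transfected with a PXR response element and a CYP3A4-promoter luciferase construct) were seeded at 2,000 per well, rested 5 hr at 37C, then exposed to DMSO-dissolved compounds for 24 hr. Activation was read as luciferase luminescence.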
% is set by controls: 0 for no effect and ±100 for the full control effect.

Chain of Cytochrome P450 2C19 (Homo sapiens) (P33261 whole entry, looked up): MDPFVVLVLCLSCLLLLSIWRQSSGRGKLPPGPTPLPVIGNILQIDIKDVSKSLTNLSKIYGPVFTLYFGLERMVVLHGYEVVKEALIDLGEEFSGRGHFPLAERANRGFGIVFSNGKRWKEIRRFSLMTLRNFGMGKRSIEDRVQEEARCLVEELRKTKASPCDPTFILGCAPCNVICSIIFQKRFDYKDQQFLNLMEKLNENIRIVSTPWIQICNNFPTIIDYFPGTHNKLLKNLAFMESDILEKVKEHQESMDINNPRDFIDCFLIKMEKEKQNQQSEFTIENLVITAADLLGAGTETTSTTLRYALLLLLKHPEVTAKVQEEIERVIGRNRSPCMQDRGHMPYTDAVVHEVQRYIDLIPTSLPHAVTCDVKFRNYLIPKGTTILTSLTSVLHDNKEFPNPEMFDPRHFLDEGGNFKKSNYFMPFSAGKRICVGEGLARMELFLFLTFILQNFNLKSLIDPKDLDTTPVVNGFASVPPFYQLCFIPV
Chain of Cytochrome P450 2D6 (Homo sapiens) (P10635 whole entry, looked up): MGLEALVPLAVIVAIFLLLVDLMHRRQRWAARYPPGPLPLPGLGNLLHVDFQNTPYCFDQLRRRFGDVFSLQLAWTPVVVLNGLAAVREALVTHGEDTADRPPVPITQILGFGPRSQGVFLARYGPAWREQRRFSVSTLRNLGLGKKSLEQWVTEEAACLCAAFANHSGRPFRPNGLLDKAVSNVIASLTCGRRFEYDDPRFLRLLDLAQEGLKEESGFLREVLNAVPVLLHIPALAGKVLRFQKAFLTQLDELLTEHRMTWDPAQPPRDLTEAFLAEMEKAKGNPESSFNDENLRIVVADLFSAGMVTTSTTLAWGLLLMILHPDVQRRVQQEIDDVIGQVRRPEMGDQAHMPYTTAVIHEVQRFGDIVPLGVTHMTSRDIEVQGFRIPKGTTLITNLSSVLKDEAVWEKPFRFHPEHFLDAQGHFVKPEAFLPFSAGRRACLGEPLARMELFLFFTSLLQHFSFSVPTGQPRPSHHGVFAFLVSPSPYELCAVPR
Chain of Nuclear receptor subfamily 1 group I member 2 (Rattus norvegicus) (Q9R1A7 whole entry, looked up): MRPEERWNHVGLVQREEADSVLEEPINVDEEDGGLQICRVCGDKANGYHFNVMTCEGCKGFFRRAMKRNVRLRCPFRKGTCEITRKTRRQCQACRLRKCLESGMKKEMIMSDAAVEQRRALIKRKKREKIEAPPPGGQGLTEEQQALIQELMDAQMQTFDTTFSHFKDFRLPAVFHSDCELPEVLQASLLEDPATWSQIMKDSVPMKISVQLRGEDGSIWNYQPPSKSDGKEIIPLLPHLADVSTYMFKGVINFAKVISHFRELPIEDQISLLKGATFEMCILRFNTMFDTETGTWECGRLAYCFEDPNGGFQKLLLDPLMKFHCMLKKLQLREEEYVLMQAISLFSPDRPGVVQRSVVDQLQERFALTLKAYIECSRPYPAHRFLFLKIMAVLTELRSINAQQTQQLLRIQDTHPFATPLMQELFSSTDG
Chain of Nuclear receptor subfamily 1 group I member 2 (Homo sapiens) (O75469 whole entry, looked up): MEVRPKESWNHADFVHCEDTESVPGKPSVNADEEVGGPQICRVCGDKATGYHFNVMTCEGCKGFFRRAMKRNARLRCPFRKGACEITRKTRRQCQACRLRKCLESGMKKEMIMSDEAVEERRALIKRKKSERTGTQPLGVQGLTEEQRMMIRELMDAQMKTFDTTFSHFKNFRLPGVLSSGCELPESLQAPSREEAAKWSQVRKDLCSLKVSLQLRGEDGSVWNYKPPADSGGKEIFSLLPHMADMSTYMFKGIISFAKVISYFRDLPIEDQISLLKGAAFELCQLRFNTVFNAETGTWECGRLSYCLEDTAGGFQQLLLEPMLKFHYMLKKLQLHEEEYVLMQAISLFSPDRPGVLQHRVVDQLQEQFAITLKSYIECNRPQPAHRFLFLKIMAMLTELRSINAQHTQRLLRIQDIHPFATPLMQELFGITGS

CCN(Cc1cccc(S(=O)(=O)O)c1)c1ccc(C(=C2C=CC(=[N+](CC)Cc3cccc(S(=O)(=O)O)c3)C=C2)c2ccccc2S(=O)(=O)[O-])cc1
active: Potency [2] 17.3 µM | Potency [4] 17.3 µM | Potency [6] 17.9 µM | Potency [7] 17.9 µM
inactive: Potency [1] | outcome [3] | Potency [5]

CCN(Cc1cccc(S(=O)(=O)O)c1)c1ccc(C(=C2C=CC(=[N+](CC)Cc3cccc(S(=O)(=O)O)c3)C=C2)c2ccc(O)cc2S(=O)(=O)[O-])cc1
inactive: Potency [1] | outcome [3]
active: Potency [2] 18.6 µM | Potency [4] 16.6 µM | Potency [6] 19.3 µM | Potency [7] 13.6 µM

CC(=O)OCC(=O)[C@@]1(OC(C)=O)[C@@H](C)C[C@H]2[C@@H]3C[C@H](F)C4=CC(=O)C=C[C@]4(C)[C@@]3(F)[C@@H](O)C[C@@]21C
inactive: Potency [1] | Potency [2] | outcome [3] | Potency [4] | Potency [6] | Potency [7]

CC(C)(C)C1(CCc2ccc(Cl)cc2)CO1 (stereo not drawn)
active: Potency [7] 1.26 µM
inactive: Potency [1] | Potency [2] | outcome [3] | Potency [4]

OCC(CO)n1cnc(-c2ccc(F)cc2)c1-c1ccnc(Oc2ccccc2)n1
inactive: Potency [1] | Potency [2] | outcome [3] | Potency [4]
active: Potency [7] 31.7 µM

CC(=O)NNC(C)=O
inactive: Potency [1] | Potency [2] | outcome [3] | Potency [4] | Potency [5] | Potency [6] | Potency [7]

O=C(C(=O)c1ccco1)c1ccco1
active: Potency [7] 80.4 µM
inactive: Potency [1] | Potency [2] | outcome [3] | Potency [4] | Potency [5]

CCOC(=O)N1CCC(Nc2ccc(Cl)cc2N)CC1
active: Potency [7] 4.36 µM
inactive: Potency [1] | Potency [2] | outcome [3] | Potency [4] | Potency [5]

CC[C@H]1OC(=O)[C@H](C)[C@@H](O[C@H]2C[C@@](C)(OC)[C@@H](O)[C@H](C)O2)[C@H](C)[C@@H](O[C@@H]2O[C@H](C)C[C@H](N(C)C)[C@H]2O)[C@](C)(O)C[C@@H](C)/C(=N\OCOCCOC)[C@H](C)[C@@H](O)[C@]1(C)O
active: Potency [2] 28.6 µM | Potency [4] 25.5 µM
inactive: Potency [1] | outcome [3] | max activation [8] 0.558% | Potency [9] | Potency [10] | Potency [6] | Potency [7]

CSCC[C@H](NC(=O)[C@H](Cc1c[nH]c2ccccc12)NC(=O)CCNC(=O)OC(C)(C)C)C(=O)N[C@@H](CC(=O)O)C(=O)N[C@@H](Cc1ccccc1)C(N)=O
inactive: Potency [1] | Potency [2] | outcome [3] | Potency [4] | Potency [5] | Potency [6] | Potency [7]

Cc1cc(CCC(=O)OCCOCCOCCOC(=O)CCc2cc(C)c(O)c(C(C)(C)C)c2)cc(C(C)(C)C)c1O
inactive: Potency [1] | Potency [2] | outcome [3] | Potency [4]
active: Potency [6] 9.78 µM | Potency [7] 2.76 µM

CC(C(=O)O)c1ccc(C(=O)c2cccs2)cc1 (stereo not drawn)
inactive: Potency [1] | Potency [2] | outcome [3] | Potency [4] | max activation [8] -2.97% | Potency [6]

CCCCCCCC/C=C\CCCCCCCC(=O)OCCO
active: Potency [7] 52.9 µM
inactive: Potency [1] | Potency [2] | outcome [3] | Potency [4]

CC(CN(CCN(CC(C)OCCO)CC(C)OCCO)CC(C)OCCO)OCCO (stereo not drawn)
active: Potency [5] 3.31 µM | Potency [7] 86.1 µM
inactive: Potency [1] | Potency [2] | outcome [3] | Potency [4]

CC(=O)OCC1=C(C(=O)O)N2C(=O)[C@@H](NC(=O)CSc3ccncc3)[C@H]2SC1
inactive: Potency [1] | Potency [2] | outcome [3] | Potency [4] | max activation [8] -5.99%
active: Potency [6] 11 µM

O=[N+]([O-])c1ccc2ncccc2c1
inactive: Potency [1] | Potency [2] | outcome [3] | Potency [4]
active: Potency [6] 31.8 µM | Potency [7] 40 µM

C1CCCCC1
inactive: Potency [1] | Potency [2] | outcome [3] | Potency [4] | Potency [5] | Potency [6] | Potency [7]

O=C1OC[C@H](Cc2cccc(O)c2)[C@H]1Cc1cccc(O)c1
active: Potency [7] 4.8 µM
inactive: Potency [1] | Potency [2] | outcome [3] | Potency [4] | Potency [5]

C=Cc1ccc(OC(C)=O)cc1
inactive: Potency [1] | Potency [2] | outcome [3] | Potency [4] | Potency [6] | Potency [7]

O=C(Oc1ccccc1)c1ccc2ccccc2c1O
inactive: Potency [1] | Potency [2] | outcome [3] | Potency [4]
active: Potency [5] 61.1 µM | Potency [7] 79.6 µM

CC1=CC[C@@H]2C[C@H]1C2(C)C
inactive: caspase activation [1] -0.809% [at 19 µM] | activity change, negative = cytotoxicity [2] -0.814% [at 19 µM] | caspase-3/7 activation [3] 0.0875% [at 19 µM] | activity change, negative = cytotoxicity [4] -0.185% [at 19 µM] | activity change, negative = inhibition [6] -8.83% [at 23.6 µM] | activity change, negative = inhibition [7] -6.89% [at 23.6 µM]

CC1CCCO1 (stereo not drawn)
inactive: Potency [1] | Potency [2] | outcome [3] | Potency [4] | Potency [6] | Potency [7]

COc1ccc(-c2cc(=S)ss2)cc1
inactive: Potency [1] | outcome [3] | Potency [4]
active: Potency [2] 29.8 µM | Potency [7] 9.77 µM

COc1cc(S(=O)(=O)Nc2ccccc2)c(OC)cc1N
active: Potency [5] 27.3 µM | Potency [7] 15.9 µM
inactive: Potency [1] | Potency [2] | outcome [3] | Potency [4]

CC12CC3CC(C)(C1)CC(N)(C3)C2
inactive: Potency [1] | Potency [2] | outcome [3] | Potency [4] | Potency [5] | Potency [7]

CC(C)COC(=O)COc1cc(Cl)c(Cl)cc1Cl
active: Potency [7] 8.91 µM
inactive: Potency [1] | Potency [2] | outcome [3] | Potency [4]
